Assay results taken from PubChem BioAssay (Tox21).
Several values for one entry are separate records, joined by “and”; a condition that tells them apart may be missing. Equal entries are not always repeated. Inconclusive results are not listed. More than one record can exist for a structure, and the calls need not agree. Activity calls are given as the source filed them. Unless noted, calls follow the shape of the dose curve; as a rule, active = well fitted curve in the direction sought with a large enough effect in the repeat runs; inconclusive = weak or mixed curves; inactive = no such curve, though single readings can be large; an effect the other way counts as inactive or inconclusive.

Legend:
[1] = target: Nuclear receptor ROR-gamma (Homo sapiens) (UniProt P51449); test: qHTS assay to identify small molecule antagonists of the retinoid-related orphan receptor gamma (ROR-gamma) signaling pathway (AID 1159521; also: nearly all actives have a fitted effect of over 50% in size; also: potency is read from the fitted curve at half-maximal effect;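 as to activity change, negative = inhibition: CHO cells with doxycycline inducible ROR-gamma driving an RORE luciferase reporter; top concentration of the series differs between compounds; % is scaled to controls: 0 for no effect and ±100 for the full control effect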)
Summary of the method: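 RORγ antagonism is scored from reduced reporter luminescence in Tet-on CHO cells. Induction used 1 uM final doxycycline hyclate for 16 h at 37 C, following a 2 h compound exposure.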

[2] = qHTS assay to identify small molecule agonists of the AP-1 signaling pathway - cell viability counter screen (AID 1159525; calls by dose curve; also: nearly all actives have a fitted effect of over 55% in size; also: potency is read from the fitted curve at half-maximal effect)
Summary of the method: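 ME-180 AP-1-bla, 2500 cells/well, Opti-MEM + 0.5% dialyzed FBS; overnight 37 °C; cpd 15-pt titration, 5 h 37 °C; CellTiter-Glo 30 min RT; luminescence read; normalised to TOAB and DMSO controls.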

[3] = qHTS assay to identify small molecule agonists of the AP-1 signaling pathway (AID 1159526; calls by dose curve; also: % is scaled to controls: 0 for no effect and ±100 for the full control effect)
[4] = target: Retinoic acid receptor RXR-alpha (Homo sapiens) (UniProt P19793); test: qHTS assay to identify small molecule agonists of the RXR signaling pathway (AID 1159527; calls by dose curve; also: % is scaled to controls: 0 for no effect and ±100 for the full control effect; nearly all actives have a fitted effect of over 35% in size)
Summary of the method: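 qHTS of the Tox21 10K library in GeneBLAzer RXR-alpha HEK 293T cells carrying a beta-lactamase reporter […]; 16 hr treatment, 9-cis retinoic acid as agonist control, FRET read-out.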

[5] = qHTS assay to identify small molecule agonists of the RXR signaling pathway - cell viability counter screen (AID 1159529); also: nearly all actives have a fitted effect of over 50% in size; also: potency is read from the fitted curve at half-maximal effect
Summary of the method: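 Cell viability is measured by CellTiter-Glo luminescence, 30 min at room temperature, in wells already read for beta-lactamase. Engineered HEK 293T cells (RXR-alpha-UAS-bla) are dosed 16 hr at 37 C. Tetraoctyl ammonium bromide serves as positive control.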

[6] = qHTS assay to identify small molecule antagonists of the retinoid acid receptor (RAR) signaling pathway - cell viability counter screen (AID 1159551); also: % is scaled to controls: 0 for no effect and ±100 for the full control effect; nearly all actives have a fitted effect of over 35% in size
Summary of the method: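 Following overnight attachment, C3RL4 reporter cells received DMSO-dissolved compounds and then retinol (1 uM final). Six hours later at 37 C, ATP content was measured by CellTiter-Glo luminescence.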

[7] = qHTS assay to identify small molecule antagonists of the retinoic acid receptor (RAR) signaling pathway (AID 1159552; also: nearly all actives have a fitted effect of over 50% in size; also: potency is read from the fitted curve at half-maximal effect)
Summary of the method: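 Quantitative HTS in C3RL4 RARE-luciferase reporter cells. Compounds were added with 1 uM (final) retinol; luminescence was read after 6 hr.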

[8] = qHTS assay to identify small molecule antagonists of the estrogen related receptor (ERR) signaling pathway from Tox21 library - cell viability counter screen (AID 1224834); also: nearly all actives have a fitted effect of over 30% in size; also: potency is read from the fitted curve at half-maximal effect
Summary of the method: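 Viability readout (CellTiter-Fluor fluorescence, 30 min at 37 C) multiplexed with the ERR assay; cells treated 17.5 h at 37 C with compounds delivered in DMSO.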

[9] = qHTS assay to identify small molecule agonists of the vitamin D receptor (VDR) signaling pathway - cell viability counter screen (AID 743224); also: nearly all actives have a fitted effect of over 50% in size; also: potency is read from the fitted curve at half-maximal effect
Summary of the method: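 VDR-bla cell line, quantitative HTS format; 16 h compound incubation (37C, 5% CO2); ATP-based CellTiter-Glo luminescence measured in the reporter assay wells.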

[10] = qHTS assay to identify small molecule antagonists of the vitamin D receptor (VDR) signaling pathway - cell viability counter screen (AID 743225); also: nearly all actives have a fitted effect of over 50% in size; also: potency is read from the fitted curve at half-maximal effect
Summary of the method: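 Cells (VDR-UAS-bla HEK 293T) are plated, rested 4 h at 37C, dosed with compound and 3 nM final 1-alpha,25-dihydroxy vitamin D3, and incubated 16 h. Viability is taken from CellTiter-Glo luminescence in the reporter wells.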

[11] = qHTS assay to identify small molecule antagonists of the retinoid-related orphan receptor gamma (ROR-gamma) signaling pathway - cell viability counter screen (AID 1159520); also: nearly all actives have a fitted effect of over 50% in size; also: potency is read from the fitted curve at half-maximal effect
Summary of the method: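 Tet-on ROR gamma CHO cells (1,000/well) were plated 4 hr, given compounds in DMSO for 2 hr at 37 C, then induced with 1 uM final doxycycline for 16 hr. Viability was read as ATP by CellTiter-Glo luminescence after 30 min.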

[12] = qHTS assay to identify small molecule agonists of the retinoic acid receptor (RAR) signaling pathway (AID 1159553); also: potency is read from the fitted curve at half-maximal effect
Summary of the method: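 Cell line C3RL4, RARE luciferase reporter. Treatment: compounds in DMSO, 6 hr, 37 C, 5% CO2, after overnight plating. Detection: luminescence, 30 min RT after reagent.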

[13] = qHTS assay to identify small molecule agonists of the estrogen related receptor (ERR) signaling pathway (AID 1224820); also: % is scaled to controls: 0 for no effect and ±100 for the full control effect
Summary of the method: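 ERR reporter cells (NTP line) plated 2,000/well, incubated 6 h at 37 C/5% CO2, then pinned with compounds in DMSO and held 18 h at 37 C. One-Glo added; luminescence read after 30 min at room temperature.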

[14] = system: estrogen-related receptor alpha (ERRalpha) with PGC-1alpha coactivator, human; test: qHTS assay to identify small molecule antagonists of the estrogen related receptor signaling pathway with the pleiotropic PPARgamma coactivator (PGC) (AID 1224821; calls by dose curve)
Summary of the method: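 Cells engineered for PGC/ERR signalling (line from NTP) were plated 6 h at 37 C/5% CO2, then exposed to DMSO-dissolved compound for 18 h at 37 C. Luciferase activity was read by One-Glo luminescence after 30 min at room temperature.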

[15] = qHTS assay to identify small molecule antagonists of the estrogen related receptor signaling pathway with the pleiotropic PPARgamma coactivator (PGC) cell viability counter screen (AID 1224822;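 also: potency is read from the fitted curve at half-maximal effect; viability read after 17.5 h compound exposure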)
Summary of the method: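 qHTS format, DMSO compound stocks pin-transferred onto PGC/ERR cells 6 h after plating; 17.5 h exposure at 37 C, then CellTiter-Fluor fluorescence.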

[16] = qHTS assay to identify small molecule agonists of the estrogen related receptor signaling pathway with the pleiotropic PPARgamma coactivator (PGC) (AID 1224823); also: % is scaled to controls: 0 for no effect and ±100 for the full control effect
Summary of the method: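 PGC/ERR reporter cells were seeded, rested 6 h at 37 C/5% CO2, then exposed to compounds in DMSO by pin transfer for 18 h at 37 C. Luciferase activity was read as luminescence after One-Glo reagent and 30 min at room temperature.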

Retinoic acid receptor RXR-alpha (Homo sapiens), sequence (P19793 whole entry, looked up): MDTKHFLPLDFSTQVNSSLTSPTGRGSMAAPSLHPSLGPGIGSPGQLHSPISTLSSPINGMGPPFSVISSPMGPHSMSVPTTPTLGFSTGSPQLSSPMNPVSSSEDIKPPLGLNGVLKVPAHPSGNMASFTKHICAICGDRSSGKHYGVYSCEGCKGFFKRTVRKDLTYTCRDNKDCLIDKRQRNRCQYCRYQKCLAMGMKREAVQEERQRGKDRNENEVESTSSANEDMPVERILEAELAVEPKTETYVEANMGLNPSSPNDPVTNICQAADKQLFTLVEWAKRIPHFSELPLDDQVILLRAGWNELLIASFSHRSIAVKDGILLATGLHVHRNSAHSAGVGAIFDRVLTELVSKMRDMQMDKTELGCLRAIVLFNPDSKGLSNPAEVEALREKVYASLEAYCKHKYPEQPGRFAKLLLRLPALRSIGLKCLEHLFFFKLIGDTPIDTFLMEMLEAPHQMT

CC1CCCCC1
inactive: Potency [1] | Potency [2] | Potency [3] | Potency [4] | Potency [5] | Potency [6] | Potency [7] | Potency [8]

CC(=O)OC1CCCCC1
inactive: Potency [1] | Potency [2] | Potency [3] | Potency [4] | Potency [5] | Potency [6] | Potency [7] | Potency [8]

CC1=C(/C=C/C(C)=C/C=C/C(C)=C/C(=O)Nc2ccc(O)cc2)C(C)(C)CCC1
active: Potency [9] 14.2 µM and 10.6 µM | Potency [10] 14.2 µM and 10.7 µM | Potency [11] 31.4 µM and 13.3 µM | Potency [1] 19.8 µM and 8.41 µM | Potency [2] 44.8 µM | Potency [5] 35.6 µM and 12 µM | Potency [12] 4.98 µM and 2.66 µM | Potency [15] 13.9 µM | Potency [8] 28 µM and 23.7 µM
inactive and 29.8 µM (active): Potency [7]
inactive: outcome [13] | outcome [14] | outcome [16]

COc1ccccc1C=O
inactive: Potency [1] | Potency [2] | Potency [3] | Potency [4] | Potency [5] | Potency [6] | Potency [7] | Potency [8]

Oc1ccc(-c2ccc(O)cc2)cc1
inactive: Potency [9] | Potency [10] | Potency [1] | Potency [2] | Potency [3] | Potency [5] | Potency [7] | Potency [12]

CCc1c(C(=O)O)c(=O)cnn1-c1ccc(Cl)cc1
inactive: Potency [1] | Potency [2] | Potency [3] | Potency [4] | Potency [5] | Potency [6] | Potency [7] | Potency [8]

CCCCCCCOC(=O)c1ccccc1C(=O)OCCCCCCC
inactive: Potency [1] | Potency [2] | Potency [3] | Potency [4] | Potency [5] | Potency [6] | Potency [7]

COCC(=O)O[C@]1(CCN(C)CCCc2nc3ccccc3[nH]2)CCc2cc(F)ccc2[C@@H]1C(C)C
inactive: Potency [2]
active: Potency [10] 21.3 µM | Potency [11] 29.8 µM | Potency [1] 26.6 µM | Potency [5] 15.1 µM | Potency [7] 26.6 µM | Potency [8] 26.6 µM

Clc1cc(Cl)c(-c2c(Cl)c(Cl)cc(Cl)c2Cl)cc1Cl
inactive: Potency [1] | Potency [2] | Potency [3] | Potency [4] | Potency [5] | Potency [7] | Potency [8]

C=CC(=O)OCCN(CC)CC
inactive: Potency [1] | Potency [2] | Potency [3] | Potency [4] | Potency [5] | Potency [6] | Potency [7] | Potency [8]

CCc1cccc(CC)c1N(COC)C(=O)CS(=O)(=O)O
inactive: Potency [11] | Potency [1] | Potency [2] | Potency [3] | Potency [5] | Potency [7] | Potency [8]

OCCC(O)CO (stereo not drawn)
inactive: Potency [1] | Potency [2] | Potency [3] | Potency [4] | Potency [5] | Potency [6] | Potency [7] | Potency [8]

CC(C)=C1CC[C@@H](C)CC1=O
inactive: Potency [9] | Potency [10] | Potency [11] | Potency [1] | Potency [2] | Potency [3] | Potency [5] | Potency [6] | Potency [8]

C[C@H]1O[C@@H](O[C@H]2[C@@H](O)C[C@H](O[C@H]3[C@@H](O)C[C@H](O[C@H]4CC[C@@]5(C)[C@H](CC[C@@H]6[C@@H]5C[C@@H](O)[C@]5(C)[C@@H](C7=CC(=O)OC7)CC[C@]65O)C4)O[C@@H]3C)O[C@@H]2C)C[C@H](O)[C@@H]1O
active: Potency [9] 17.4 nM | Potency [10] 21.9 nM and 13.6 nM | Potency [1] 4.33 µM and 8.54 µM
30.7 µM (active) and inactive: Potency [11]
inactive: Potency [3] | Potency [7] | Potency [12]

CCc1ccc(O)c(C(C)(C)C)c1
active: Potency [10] 38.9 µM
inactive: Potency [1]

C=CC(=O)OCC(O)COc1ccccc1 (stereo not drawn)
active: Potency [1] 61.1 µM
inactive: Potency [5]

CC[N+](CC)(CC)Cc1ccccc1
inactive: Potency [1] | Potency [2] | Potency [3] | Potency [5] | Potency [6] | Potency [7] | Potency [8]

C=C/C=C/C=C/CCCCC
inactive: activity change, negative = inhibition [1] -0.464% [at 19 µM] | viability change, negative = cytotoxic [2] 1.06% [at 15.8 µM] | activation [3] 2.42% [at 15.8 µM] | activation [4] -4.02% [at 15.8 µM] | activity change, negative = cytotoxicity [5] -9.45% [at 15.8 µM] | activity change, negative = cytotoxicity [6] -3.82% [at 19 µM] | activity, negative = inhibition [7] 7.32% [at 19 µM]

CCCCCCCC(C)=O
inactive: Potency [1] | Potency [2] | Potency [3] | Potency [4] | Potency [5] | Potency [6] | Potency [7] | Potency [8]

C[C@@H]1CC[C@H]2C(C)(C)[C@H]3C[C@@]12CC[C@@]3(C)O
inactive: Potency [10] | Potency [1] | Potency [2] | Potency [6] | Potency [7] | Potency [12] | Potency [8]

O=C1OC(=O)c2ccc3c4c(ccc1c24)C(=O)OC3=O
inactive: Potency [1] | Potency [2] | Potency [3] | Potency [5] | Potency [7] | Potency [8]

O[C@@H](c1cc(C(F)(F)F)nc2c(C(F)(F)F)cccc12)[C@H]1CCCCN1
active: Potency [10] 19 µM | Potency [5] 15.1 µM | Potency [7] 23.7 µM | Potency [8] 29.8 µM
inactive: Potency [2]

CCC1CCCCC1
inactive: Potency [1] | Potency [2] | Potency [3] | Potency [4] | Potency [5] | Potency [7] | Potency [8]

CCOCOCC
inactive: Potency [11] | Potency [1] | Potency [2] | Potency [3] | Potency [5] | Potency [7] | Potency [8]

CN1CN(C)CN(C)C1
inactive: Potency [1] | Potency [2] | Potency [3] | Potency [5] | Potency [6] | Potency [7] | Potency [8]
